# Results filed as inconclusive are left out. Active and inactive are the calls of the source. The calls were made as follows, unless noted: active = hit-call score of the fitted dose curve at least 0.9, where 1 is the maximum; inactive = score below 0.9.
# Assays:
# [1] = BSK_BT_PBMCCytotoxicity: PBMC Cytotoxicity Assessment in the BioMAP Diversity Plus: BT Assay (AID 2284225); conditions: primary human B cells with PBMC;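 also: PBMC viability measured by Alamar Blue dye reduction fluorescence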
# Procedure, shortened: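 PBMC (75,000/well) pretreated with compound 1 h, then activated with SEB and TSST-1 (20 ng/mL each final), incubated 90 h; Alamar Blue added 6 h, fluorescence read at 546/580 nm. Fitted relative to DMSO.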
# [2] = read-out: Secreted IgG (sIgG), gene 3500; experiment: BSK_BT_sIgG: BioMAP Diversity Plus: BT Assay for Secreted IgG (sIgG) Biomarker Activity (AID 2284226); conditions: primary human B cells with PBMC
# Procedure, shortened: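 Human B cell plus PBMC co-culture; secreted IgG measured by ELISA 24 h after chemical dosing. Response fitted in positive direction relative to DMSO baseline.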
# [3] = TAMU_PeakParms_SingleDonor1434_Chronotropy: Texas A&M University (TAMU) 1.5-hr Human Induced Pluripotent Stem Cell (iPSC)-derived Cardiomyocytes Calcium (Ca+2) Flux Assay for Cardiotoxicity: Chronotropy (changes in peak frequency) (AID 2284217); conditions: actives raise or lower the signal
# Procedure, shortened: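 Using fluorescent Ca2+ flux, average beats per second are measured in human iPSC-derived cardiomyocytes treated 90 min (0.5% DMSO vehicle, 0.2–100 uM). Non-beating data points are removed; activity is modeled in both directions relative to DMSO controls.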
# [4] = CCTE_Mundy_HCI_Cortical_NOG_NeuriteLength: CCTE's Neurite Outgrowth Assay in rat cortical cells for Neurite Length, Mundy Lab (AID 2284213)
# Procedure, shortened: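 Neurite length was read by high-content imaging of βIII-tubulin-labelled neurites in rat primary cortical cultures. Activity was fitted relative to DMSO.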
# [5] = CCTE_Mundy_HCI_Cortical_Synap_Neur_Matur_NeuriteLength: CCTE's Synaptogenesis and Neurite Maturation Assay in rat cortical cells for Neurite Length, Mundy Lab (AID 2284214)
# Procedure, shortened: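 Rat primary cortical cultures, AraC added DIV 5, dosed DIV 7 through DIV 12 […]. Fixed, MAP2/synaptophysin immunostained with Hoechst; neurite length by high-content imaging, fitted in positive direction versus DMSO.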
# [6] = CCTE_Mundy_HCI_Cortical_Synap_Neur_Matur_NeuriteSpotCountPerNeuron: CCTE's Synaptogenesis and Neurite Maturation Assay in rat cortical cells for Neurite Spot Count per Neuron Count, Mundy Lab (AID 2284215)
# Procedure, shortened: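 Rat primary cortical cultures given AraC at DIV 5, dosed from DIV 7 to DIV 12 with media change. Fixed, stained for MAP2, synaptophysin and Hoechst; neurite-associated synaptophysin puncta per neuron quantified by high-content imaging versus DMSO.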
# [7] = CCTE_Mundy_HCI_Cortical_Synap_Neur_Matur_SynapseCount: CCTE's Synaptogenesis and Neurite Maturation Assay in rat cortical cells for Synapse Count, Mundy Lab (AID 2284218)
# Procedure, shortened: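 Rat primary cortical cultures, AraC at DIV 5, chemical dosing DIV 7 to DIV 12 (288.33 h). Fixed cells stained for MAP2, synaptophysin and Hoechst; synapses per neuron counted by high-content imaging, loss of signal versus DMSO.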
# [8] = CCTE_Mundy_HCI_Cortical_Synap_Neur_Matur_NeuriteCount: CCTE's Synaptogenesis and Neurite Maturation Assay in rat cortical cells for Neurite Count, Mundy Lab (AID 2284222);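 also: exposure from day 7 to day 12 in vitro with readout at day 12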
# Procedure, shortened: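 In this multiplexed morphology readout, rat primary cortical neurons are fixed at DIV 12 following dosing at DIV 7 and stained for MAP2, synaptophysin and nuclei. High-content image analysis yields neurite count.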
# [9] = CCTE_Mundy_HCI_Cortical_Synap_Neur_Matur_CellBodySpotCount: CCTE's Synaptogenesis and Neurite Maturation Assay in rat cortical cells for Cell Body Spot Count, Mundy Lab (AID 2284223)
# Procedure, shortened: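 Primary rat cortical cultures, AraC added at DIV 5; dosed DIV 7 through DIV 12 […]. Fixed, stained for MAP2 and synaptophysin with Hoechst; cell body-associated synaptophysin puncta per neuron counted by high-content imaging, loss vs DMSO.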
# [10] = CCTE_Mundy_HCI_hNP1_Pro_ResponderAvgInten: CCTE's Proliferation Assay in human neuroprogenitor cells, Mundy Lab (AID 2284224; active = hit-call score of the fitted dose curve at least 0.9, where 1 is the maximum)
# Experimental: CCTE_Mundy_HCI_hNP1_Pro is a multiplexed, cell-based-readout assay that uses neural stem cells derived from a neuroepithelial cell lineage of WA09 embryonic cells with measurements taken at 26.25 hours after chemical dosing in a microplate: 96-well plate.CCTE_Mundy_HCI_hNP1_Pro_ResponderAvgInten is one of three components of the CCTE_Mundy_HCI_hNP1_Pro assay. It measures proliferation related to percentage of BrdU positive cells using High Content Imaging of fluorescently labelled markers.Data from the assay component CCTE_Mundy_HCI_hNP1_Pro_ResponderAvgInten was analyzed at the endpoint CCTE_Mundy_HCI_hNP1_Pro_ResponderAvgInten in the positive analysis fitting direction relative to DMSO as the negative control and baseline of activity. Using a type of growth reporter, loss -of-signal activity can be used to understand viability effects.
# Human neural progenitor cells (hNP1) were obtained as cryopreserved cells from ArunA Biomedical, Athens Georgia. Cells are plated on pre-coated poly-L-ornithine/laminin clear bottom and opaque 96 well plates (day 0). Plates are placed in a 37 °C, 5% CO2 incubator for 40 to 44 hours at which time plates are removed from the incubator and 10 uL of a freshly made chemical solution is added to each well. Twenty hours after the addition of the chemicals, the clear plates are removed from the incubator and 11 uL of a BrdU solution is added to each well. […]
smiles,measurement,setting,value
CC(=O)O[C@]1(C(C)=O)CC[C@H]2[C@@H]3C[C@H](C)C4=CC(=O)CC[C@]4(C)[C@H]3CC[C@@]21C,outcome,[1],inactive
same,AC50,[2],14.4 µM (active)
O=C(O)C[C@H](O)C[C@H](O)/C=C/c1c(C2CC2)nc2ccccc2c1-c1ccc(F)cc1,outcome,[1],inactive
same,AC50,[2],0.122 µM (active)
Nc1cc([N+](=O)[O-])ccc1Cl,outcome,[1],inactive
same,outcome,[2],inactive
Cc1ccc(Nc2ccc(O)c3c2C(=O)c2ccccc2C3=O)cc1,outcome,[1],inactive
same,outcome,[2],inactive
O=C1CCCCCCCCCCCCCCO1,AC50,[1],36.8 µM (active)
same,AC50,[2],23.4 µM (active)
C#C[C@]1(O)CC[C@H]2[C@@H]3CCC4=Cc5oncc5C[C@]4(C)[C@H]3CC[C@@]21C,outcome,[1],inactive
same,AC50,[2],14.3 µM (active)
CCCCC(CC)COCCC#N (stereo not given),outcome,[1],inactive
same,outcome,[2],inactive
CC1CCC(C(C)CS)CC1S (stereo not given),outcome,[1],inactive
same,outcome,[2],inactive
CCCCC/C=C/C=C/C=O,AC50,[1],20 µM (active)
same,AC50,[2],29 µM (active)
Cc1ccc2n[nH]nc2c1,outcome,[1],inactive
same,outcome,[2],inactive
CC(C)c1ccc(C(C)C)cc1,outcome,[1],inactive
same,outcome,[2],inactive
O=C(O)c1cn(-c2ccc(F)cc2)c2cc(N3CCNCC3)c(F)cc2c1=O,outcome,[1],inactive
same,outcome,[2],inactive
CCCCCCCCCCCCCCCCCC(=O)OCC(CC)CCCC (stereo not given),outcome,[1],inactive
same,outcome,[2],inactive
CCc1c(C)cc(N)c(CC)c1N,outcome,[1],inactive
same,outcome,[2],inactive
O=C(O)c1cn(C2CC2)c2cc(N3CCNCC3)c(F)cc2c1=O,outcome,[1],inactive
same,outcome,[2],inactive
c1ccc2c(c1)c1cccc3ccc4cccc2c4c31,AC50,[3],9.92 µM (active)
same,outcome,[1],inactive
same,AC50,[2],20 µM (active)
CC(=O)/C=C/C1=C(C)CCCC1(C)C,outcome,[1],inactive
same,outcome,[2],inactive
C=C[Si](OCC)(OCC)OCC,outcome,[1],inactive
same,outcome,[2],inactive
O=C1OC2(c3cc(Br)c(O)c(Br)c3Oc3c2cc(Br)c(O)c3Br)c2c(Cl)c(Cl)c(Cl)c(Cl)c21,outcome,[1],inactive
same,outcome,[2],inactive
C=C(C)C(=O)O[C@H]1C[C@@H]2CC[C@@]1(C)C2(C)C,outcome,[1],inactive
same,outcome,[2],inactive
c1ccc2sc(SN(C3CCCCC3)C3CCCCC3)nc2c1,outcome,[1],inactive
same,outcome,[2],inactive
CC(C)Oc1ccccc1O,outcome,[1],inactive
same,outcome,[2],inactive
CN(C)C(=N)N=C(N)N,outcome,[4],inactive
same,AC50,[5],18.1 µM (active)
same,outcome,[6],inactive
same,outcome,[7],inactive
same,outcome,[8],inactive
same,outcome,[9],inactive
O=[N+]([O-])c1cc(C(F)(F)F)ccc1Cl,outcome,[1],inactive
same,outcome,[2],inactive
COC(=O)c1ccc(C)cc1,outcome,[1],inactive
same,outcome,[2],inactive
CCCCC(CC)COC(=O)/C=C\C(=O)OCC(CC)CCCC (stereo not given),AC50,[1],36.1 µM (active)
same,AC50,[2],7.47 µM (active)
O=P(c1ccccc1)(c1ccccc1)c1ccccc1,outcome,[1],inactive
same,outcome,[2],inactive
BrC1CCC(Br)C(Br)CCC(Br)C(Br)CCC1Br (stereo not given),AC50,[1],32.4 µM (active)
same,AC50,[2],9.16 µM (active)
CC(=O)Nc1ccccc1O,outcome,[1],inactive
same,outcome,[2],inactive
CCCCCCCCCC=O,outcome,[1],inactive
same,AC50,[2],20 µM (active)
N#Cc1ccc(CC(=NNC(=O)Nc2ccc(OC(F)(F)F)cc2)c2cccc(C(F)(F)F)c2)cc1,outcome,[4],inactive
same,outcome,[5],inactive
same,outcome,[6],inactive
same,outcome,[7],inactive
same,outcome,[8],inactive
same,outcome,[9],inactive
same,outcome,[10],inactive
same,outcome,[1],inactive
same,AC50,[2],9.95 µM (active)
O=C=NC1CCC(CC2CCC(N=C=O)CC2)CC1 (stereo not given),outcome,[1],inactive
same,AC50,[2],31 µM (active)
CN(CCOc1ccc(CC2SC(=O)NC2=O)cc1)c1ccccn1 (stereo not given),outcome,[1],inactive
same,outcome,[2],inactive
CC(C)(COC(=O)c1ccccc1)COC(=O)c1ccccc1,outcome,[1],inactive
same,AC50,[2],29.9 µM (active)
CC1COc2ccccc2N1C(=O)C(Cl)Cl (stereo not given),AC50,[1],12.4 µM (active)
same,AC50,[2],20 µM (active)
CCCCCCCCC=O,outcome,[1],inactive
same,outcome,[2],inactive
Cc1ccc(O)c(C(C)(C)C)c1,outcome,[1],inactive
same,outcome,[2],inactive
CCn1c2ccccc2c2cc(N)ccc21,outcome,[1],inactive
same,AC50,[2],15.4 µM (active)
CNC[C@H](O)c1cccc(O)c1,outcome,[1],inactive
same,outcome,[2],inactive

# From PubChem BioAssay (EPA / NIEHS)
